# Several values for one entry are separate records, joined by “and”; a condition that tells them apart may be missing. Equal entries are not always repeated. Where a structure was tested more than once in an assay, its records may differ in their call. Activity calls are given as the source filed them. Rule for the calls: active = hit-call score of the fitted dose curve at least 0.9, where 1 is the maximum; inactive = score below 0.9.
# Target: Cellular tumor antigen p53 (Homo sapiens) (UniProt P04637)
# Experiment: ATG_p53_CIS: Attagene CIS-FACTORIAL HepG2 Assay for human p53 Transcription Factor (AID 2282994)
# Details: HepG2 p53 cis-element reporter, Attagene mRNA; actives raise or lower the signal
# Experimental: ATG_CIS is a cell-based, multiplexed-readout assay that uses HepG2, a human liver cell line, with measurements taken at 24 hours after chemical dosing in a 24-well plate.ATG_p53_CIS is one of 52 assay component(s) measured or calculated from the ATG_CIS assay. It is designed to make measurements of mRNA induction, a form of inducible reporter, as detected with fluorescence intensity signals by Reverse transcription polymerase chain reaction (RT-PCR) and Capillary electrophoresis technology.Data from the assay component ATG_p53_CIS was analyzed into 1 assay endpoint. This assay endpoint, ATG_p53_CIS, was analyzed with bidirectional fitting relative to DMSO as the negative control and baseline of activity. Using a type of inducible reporter, measures of mRNA for gain or loss-of-signal activity can be used to understand the reporter gene at the transcription factor-level as they relate to the gene TP53. Furthermore, this assay endpoint can be referred to as a primary readout, because this assay has produced multiple assay endpoints where this one serves a reporter gene function. To generalize the intended target to other relatable targets, this assay endpoint is annotated to the dna binding intended target family, where the subfamily is tumor suppressor.
# Human liver HepG2 cells are transiently transfected with multiple reporter transcription units (MRTUs) in 6-well plates using FuGene 6 reagent (Roche; 3 ml FuGene/1 mg DNA). The MRTU constructs are regulated by a cis-regulating element (promoter). […] A major difference between the CIS and TRANS system is that in CIS activities of endogenous TFs are measured, whereas the TRANS assay evaluates changes in activities of exogenous, chimeric NR-Gal4 proteins. […] At the end of 24 hour incubation, total RNA was isolated using TriZol reagent (Invitrogen). The isolated RNA is then reverse-transcribed using oligo(dT) primer and Mo-MLV reverse transcriptase (Invitrogen) with DNAse I (Ambion) treatment for 30 min. The one-tenth of the produced cDNA was amplified by PCR using Taq DNA polymerase (Invitrogen) and two reporter sequence-specific primers. The PCR products were fluorescently labeled by primer extension with 6-arboxyfluorescein (6-FAM) 5'-labeled reporter sequence-specific primer (2 min at 95 C, 20 s at 68 C and 10 min at 72 C) and these products were digested with 5U of HpaI (New England Biolabs) for 2h at 37 C. The fragments were purified using Qiaquick PCR columns (Qiagen), analyzed on an ABI 3130xL genetic analyzer (Applied Biosystems) with peak positions identified by using a set of X-rhodamine (ROX)-labeled MapMarker1000 molecular weight standards (BioVentures). The raw capillary electrophoresis data was processed using Attagraph software (Attagene).
# Cellular tumor antigen p53 (Homo sapiens), sequence (P04637 whole entry, looked up): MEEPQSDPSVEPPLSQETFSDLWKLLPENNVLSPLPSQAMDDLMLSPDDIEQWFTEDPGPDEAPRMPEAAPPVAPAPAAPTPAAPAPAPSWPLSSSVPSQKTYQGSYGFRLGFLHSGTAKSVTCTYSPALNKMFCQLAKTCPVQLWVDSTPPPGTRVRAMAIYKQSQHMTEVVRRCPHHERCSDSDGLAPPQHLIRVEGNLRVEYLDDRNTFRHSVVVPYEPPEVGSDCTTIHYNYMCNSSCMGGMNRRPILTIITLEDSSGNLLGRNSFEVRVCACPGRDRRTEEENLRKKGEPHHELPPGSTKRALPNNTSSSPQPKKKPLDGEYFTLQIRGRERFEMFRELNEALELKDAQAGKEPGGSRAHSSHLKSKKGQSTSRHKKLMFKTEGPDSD
Compound,outcome,AC50
Nc1cccc2ccccc12,inactive,–
Nc1ncc([N+](=O)[O-])s1,inactive,–
COC(=O)c1sccc1S(=O)(=O)NC(=O)Nc1nc(C)nc(OC)n1,inactive,–
C[C@]12CCC(=O)C[C@@H]1CC[C@@H]1[C@@H]2CC[C@]2(C)[C@@H](O)CC[C@@H]12,inactive,51.4 µM (active)
COP(=S)(OC)Oc1c(Cl)cc(C)cc1Cl,inactive,–
O=C(OC1CCCCC1)c1ccccc1C(=O)OC1CCCCC1,inactive,–
Cl/C=C/Cl,inactive,–
CCCCC(CC)CO[N+](=O)[O-] (stereo not given),inactive,–
CC(C)(C)CC(C)(C)c1ccc(O)cc1,inactive,16 µM (active) and 16.4 µM (active)
CCOC(=O)CP(=O)(OCC)OCC,inactive,–
CC12CC1(C)C(=O)N(c1cc(Cl)cc(Cl)c1)C2=O (stereo not given),inactive,–
CC(=[OH+])/C=C(/C)[O-].CC(=[OH+])/C=C(/C)[O-].CC(=[OH+])/C=C(/C)[O-].[Fe],inactive,–
COc1ccc(C=O)cc1OC,inactive,–
CCC(=O)C(CC(C)N(C)C)(c1ccccc1)c1ccccc1 (stereo not given),–,48.9 µM (active)
CCOP(=S)(OCC)Oc1nc(Cl)c(Cl)cc1Cl,inactive,–
Cc1ccccc1N,inactive,–
CC(C)(c1ccccc1)c1ccc(O)c(C(C)(C)c2ccccc2)c1,inactive,–
CCCCCCCCSC(=O)Oc1cc(Cl)nnc1-c1ccccc1,inactive,–
O=C(O)C(F)(F)C(F)(F)C(F)(F)C(F)(F)C(F)(F)C(F)(F)C(F)(F)C(F)(F)C(F)(F)C(F)(F)F,–,58.3 µM (active) and 37.6 µM (active)

Compound,outcome,AC50
C[C@H]1CCCC(=O)CCC/C=C/c2cc(O)cc(O)c2C(=O)O1,inactive,–
O=C/C=C/c1ccccc1,inactive,–
CCCCOCCOC(C)=O,inactive,–
CN(C)P(=O)(N(C)C)N(C)C,inactive,–
CCC(C)c1cccc(C(C)CC)c1O (stereo not given),inactive,–
O=C(Cl)c1ccc(Cl)cc1,inactive,–
CC(=O)OC(c1ccccc1)C(Cl)(Cl)Cl (stereo not given),inactive,–
Cn1sc(Cl)cc1=O,inactive,–
Oc1cccc2cccnc12,inactive,–
CC(C)C1CCC(Cc2ccc(Cl)cc2)C1(O)Cn1cncn1 (stereo not given),–,11 µM (active)
CC(C)(c1ccc(OCC2CO2)cc1)c1ccc(OCC2CO2)cc1 (stereo not given),–,56.2 µM (active)
N#Cc1ccccn1,inactive,–
Cc1cc(=O)[nH]o1,inactive,–
CC(C#N)CCC#N (stereo not given),inactive,–
O=[N+]([O-])c1c(Cl)c(Cl)cc(Cl)c1Cl,inactive,–
CC(C)OC(=O)Nc1ccccc1,inactive,–
Cc1ccccc1C(=O)Nc1cccc(OC(C)C)c1,inactive,–
CCOC(=O)/C=C(C)/C=C/C[C@@H](C)CCCC(C)C,inactive,–
C=CC(=O)N(C)C,inactive,–

# Source: PubChem BioAssay (EPA / NIEHS)
